TDP1 cell noCPT: qHTS for Inhibitors of human tyrosyl-DNA phosphodiesterase 1 (TDP1): qHTS in cells in absence of CPT | AID 686978, 2013 | Potency, µM (doses to about 46.2 µM), for inactives: at the top dose activity change, negative = growth inhibition, most hits filed as inhibitors | DT40 Tdp1-/- hTDP1 cells, no CPT, ATP luminescence, 48 h | actives 15% (n = 420,000); also: potency is read from the fitted curve at half-maximal effect; nearly all actives have a fitted effect of over 55% in size
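Growth of hTDP1-complemented DT40 Tdp1-knockout cells is measured by ATP luminescence after at least 48 hr compound exposure at 37 °C, with DMSO substituting for the 20 nM CPT used in the parallel screen.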
HT1080-NT tox: kills 2HG-producing HT-1080-NT fibrosarcoma cells. actives 1.6% (n = 360,000). HT-1080-NT fibrosarcoma viability, CellTiter-Glo ATP luminescence, 48 h. AID 686970. Potency, µM (doses to about 46.1 µM), without a hit: at the top dose activity, negative = less viability, most hits filed as cytotoxic;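 also: NT is the 2HG producing partner of a matched IDH1 knockdown line; potency is read from the fitted curve at half-maximal effect; 0% = DMSO-treated cells and -100% = media-only wells without cells; nearly all actives have a fitted effect of over 55% in size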
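Fibrosarcoma NT cells, 750 per well in 5% FBS RPMI, were exposed to compound for 48 hours. Viability: CellTiter-Glo luminescence.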
IL1B secr inh: inflammasome signaling inhibition, IL-1 beta readout. activity change, % at 57.5 µM. AID 743279. THP-1 LPS/ATP IL-1B secretion, AlphaLISA, 16 h; stronger effect = lower value. actives 4.7% (n = 360,000); in the data active = activity change below about -50%; inconclusive = mostly about -30% to -49%
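Secreted IL-1B measured by AlphaLISA bead assay after 16 h compound exposure of THP-1 cells; compounds (final up to 57.5 uM) added 1 h before LPS (250 ng/mL) and ATP (1.25 mM) stimulation; lower signal means less secretion.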
HT1080 IDH1KD tx: toxicity to HT-1080 IDH1 knockdown cells (counter line) | HT-1080 IDH1 knockdown viability, ATP luminescence, 48 h | Potency, µM (titrated, usually from 46.1 µM), inactives show top-dose activity, negative = toxicity, actives largely listed as cytotoxic | AID 686971 | actives 2% (n = 360,000);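 also: potency is read from the fitted curve at half-maximal effect; 0% = DMSO wells and -100% = cell-free medium wells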
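% activity derives from luminescence (CellTiter-Glo), normalised to DMSO and no-cell wells. HT-1080-IDH1KD cells, 750/well, had 48 h compound exposure at 37 °C.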
DT40 TDP1 CPT: growth inhibition of DT40 Tdp1-/-;hTDP1 cells with camptothecin (screen for TDP1 inhibitors) | chicken DT40 Tdp1-/-;hTDP1 cells + 20 nM CPT, ATP luminescence, 48 h | Potency, µM (titrated, usually from 46.2 µM), for the others: at the top dose activity change, negative = growth inhibition, usual class: inhibitors | actives 12% (n = 420,000) | AID 686979; also: potency is read from the fitted curve at half-maximal effect; nearly all actives have a fitted effect of over 55% in size
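Chicken DT40 Tdp1-/- cells stably complemented with human TDP1 were seeded at 400 cells/well in medium containing 20 nM camptothecin, exposed to pin-transferred compounds, and grown at 37 °C for at least 48 hr. Viability was read as ATP luminescence.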
The depositor's hits bear a star; [ ] = dose if it differs, or a comment. Sampled rows, rich in hits. Any-hit rate of the full collection: about 19%. Unless noted, calls follow the shape of the dose curve; as a rule, active = well fitted curve in the direction sought with a large enough effect; inconclusive = small, poorly fitted or top-dose-only effect, or another doubt; inactive = no such curve, though single readings can be large; an effect the other way counts as inactive or inconclusive. Unless noted, % is scaled to controls: 0 for no effect and ±100 for the full control effect.

Results for Cc1ccc(C)c(N(C)C(=O)c2ccc3c(=O)n4c(nc3c2)CCCCC4)c1 ?
TDP1 cell noCPT: -84%; HT1080-NT tox: 2%; IL1B secr inh: 0; HT1080 IDH1KD tx: 0%; DT40 TDP1 CPT: inconclusive

Results for Cn1c(NN)nc2sc3c(c2c1=O)CC(C)(C)OC3 ?
TDP1 cell noCPT: inconclusive; HT1080-NT tox: inconclusive; IL1B secr inh: 46; HT1080 IDH1KD tx: 13µM*; DT40 TDP1 CPT: inconclusive

Results for O=C(N/N=C/C(Cl)=C/c1ccccc1)c1ccncc1 ?
TDP1 cell noCPT: 21µM*; HT1080-NT tox: -2%; IL1B secr inh: -92*; HT1080 IDH1KD tx: 8%; DT40 TDP1 CPT: 9.2µM*

How did O=C(CCN1C(=O)/C(=C/c2ccc(F)cc2)SC1=S)NNC(=O)c1ccncc1 do in these assays?
TDP1 cell noCPT: inconclusive; HT1080-NT tox: 1%; IL1B secr inh: 2; HT1080 IDH1KD tx: 0%; DT40 TDP1 CPT: inconclusive

What do the screens show for `COc1cc(OC)c(NC(=O)CCc2nc(C3=CCN(Cc4cccc(Cl)c4)CC3)no2)cc1Cl`?
TDP1 cell noCPT: 8.2µM*; DT40 TDP1 CPT: 23µM*

What do the screens show for `Nn1c(-c2ccccc2)cc(-c2ccccc2)cc1=O`?
TDP1 cell noCPT: -12%; HT1080-NT tox: 1%; IL1B secr inh: -7; HT1080 IDH1KD tx: 0%; DT40 TDP1 CPT: -17%

How did COc1ccc(NC(=O)CN(c2ccc([N+](=O)[O-])cc2)S(=O)(=O)c2ccccc2)c(OC)c1 do in these assays?
TDP1 cell noCPT: inconclusive; HT1080-NT tox: 2%; IL1B secr inh: -1; HT1080 IDH1KD tx: -15%; DT40 TDP1 CPT: inconclusive

Results for O=c1[nH]c(Nc2ccccn2)cc2ccccc12 ?
TDP1 cell noCPT: inconclusive; HT1080-NT tox: 7%; IL1B secr inh: 24; HT1080 IDH1KD tx: 2%; DT40 TDP1 CPT: inconclusive

What do the screens show for `C[C@H](NC(=O)[C@@H]1CSC2c3ccccc3C(=O)N21)C(=O)NCCc1ccc(F)cc1` (stereo partly specified)?
TDP1 cell noCPT: 9%; HT1080-NT tox: -2%; IL1B secr inh: 15; HT1080 IDH1KD tx: 19%; DT40 TDP1 CPT: -11%

What do the screens show for `CC(=O)N1CCC(C(=O)N2CCN(S(=O)(=O)c3ccc(Cl)s3)CC2)CC1`?
TDP1 cell noCPT: inconclusive; HT1080-NT tox: -20%; IL1B secr inh: 0; HT1080 IDH1KD tx: -22%; DT40 TDP1 CPT: -29%

What do the screens show for `CCc1ccc(CN2CCC(Oc3ccc(C(=O)NCc4ccccn4)cc3)CC2)o1`?
TDP1 cell noCPT: inconclusive; HT1080-NT tox: -9%; IL1B secr inh: 5; HT1080 IDH1KD tx: 0%; DT40 TDP1 CPT: inconclusive

How did CCOc1cc(NC(=S)Nc2ccc(Cl)cc2)c(OCC)cc1NC(C)=O do in these assays?
TDP1 cell noCPT: inconclusive; HT1080-NT tox: -16%; IL1B secr inh: -11; HT1080 IDH1KD tx: -14%; DT40 TDP1 CPT: -28%

Results for O=C(OCc1nc2ccc(Cl)cc2n1CCO)c1ccc2c(c1)OCO2 ?
TDP1 cell noCPT: -11%; HT1080-NT tox: -7%; IL1B secr inh: 17; HT1080 IDH1KD tx: -5%; DT40 TDP1 CPT: -8%

How did COc1ccc(C(=O)N2CC(=O)Nc3ccc(C)cc3C2c2ccc(F)cc2)c(OC)c1 (stereo unspecified) do in these assays?
TDP1 cell noCPT: inconclusive; DT40 TDP1 CPT: 21µM*

Results for COc1ccc(-n2c(-c3cc(-c4ccccc4)sc3N)n[nH]c2=S)cc1 ?
TDP1 cell noCPT: 16µM*; HT1080-NT tox: 16µM*; IL1B secr inh: 78; HT1080 IDH1KD tx: inconclusive; DT40 TDP1 CPT: inconclusive

How did COc1ccccc1NC(=O)CCCc1nc(-c2ccc(OC)c(OC)c2)no1 do in these assays?
TDP1 cell noCPT: -30%; HT1080-NT tox: -1%; IL1B secr inh: 0; HT1080 IDH1KD tx: -1%; DT40 TDP1 CPT: inconclusive

What do the screens show for `CCOc1ccccc1N1CCN(CC(=O)Nc2ccnn2C2CCCC2)CC1`?
TDP1 cell noCPT: inconclusive; HT1080-NT tox: -1%; IL1B secr inh: 4; HT1080 IDH1KD tx: -3%; DT40 TDP1 CPT: 13µM*

What do the screens show for `Cc1nnc(NC(=O)c2ccc(S(=O)(=O)C(F)F)cc2)s1`?
TDP1 cell noCPT: -1%; HT1080-NT tox: 9%; IL1B secr inh: -8; HT1080 IDH1KD tx: 12%; DT40 TDP1 CPT: -13%

Results for Cc1ccc(-n2c3nc(=O)[nH]c(=O)c-3cc3cc([N+](=O)[O-])ccc32)cc1C ?
TDP1 cell noCPT: 1.3µM*; HT1080-NT tox: -29%; IL1B secr inh: 0; HT1080 IDH1KD tx: inconclusive; DT40 TDP1 CPT: 0.58µM*

What do the screens show for `Cn1c(=O)n(C)c2cc(N3CCOCC3)c(NS(=O)(=O)c3cccc(C#N)c3)cc21`?
TDP1 cell noCPT: inconclusive; DT40 TDP1 CPT: 18µM*

How did CC(NC(=O)CCc1c[nH]c2ccccc12)c1ccccc1 (stereo unspecified) do in these assays?
TDP1 cell noCPT: 9%; HT1080-NT tox: 12%; IL1B secr inh: 24; HT1080 IDH1KD tx: -5%; DT40 TDP1 CPT: -20%

What do the screens show for `Cc1ccc(S(=O)(=O)Oc2ccccc2)cc1`?
TDP1 cell noCPT: -2%; HT1080-NT tox: 2%; IL1B secr inh: -3; HT1080 IDH1KD tx: 3%; DT40 TDP1 CPT: 6%

How did CCS(=O)(=O)Nc1cccc(-c2nc3cccnc3s2)c1C do in these assays?
TDP1 cell noCPT: inconclusive; HT1080-NT tox: 11%; IL1B secr inh: 8; HT1080 IDH1KD tx: 3%; DT40 TDP1 CPT: -9%

How did CCOC(=O)N1CCC(NC(=O)c2ccc3c(c2)sc2nc(-c4ccccc4)cn23)CC1 do in these assays?
TDP1 cell noCPT: 9.2µM*; HT1080-NT tox: -12%; IL1B secr inh: -15; HT1080 IDH1KD tx: -22%; DT40 TDP1 CPT: 15µM*

Results for O=C(Nc1ccc(F)cc1)c1ccccc1F ?
TDP1 cell noCPT: -16%; HT1080-NT tox: 3%; IL1B secr inh: 6; HT1080 IDH1KD tx: 9%; DT40 TDP1 CPT: -9%

How did N#Cc1cccc(NC(=O)N2CCCC3(CCN(C(=O)c4csnn4)CC3)C2)c1 do in these assays?
TDP1 cell noCPT: -13%; DT40 TDP1 CPT: 9%

What do the screens show for `COc1cc(/C=C2\SC(N3CCc4ccccc4C3)=NC2=O)cc(OC)c1OC`?
TDP1 cell noCPT: 16µM*; HT1080-NT tox: 1%; IL1B secr inh: -67*; HT1080 IDH1KD tx: 10%; DT40 TDP1 CPT: 21µM*
